Reference: PubChem BioAssay (NCI)
About 79,000 compounds went through this panel and 15% of them were active in at least one assay; those are over-represented in the sample as a whole. Values without a mark were called inactive. The source made the active and inactive calls. Cut-off read from the data, not from the text of the source: active = growth inhibition above about 70%; inactive = the rest. Where a SMILES comes first, the peptide text is derived from it. The star is where a group is joined. Trt = c1ccc(C(c2ccccc2)(c2ccccc2)*)cc1; OtBu = CC(C)(C)O*

Columns and labels:
[1] = NCI Yeast Anticancer Drug Screen. Data for the rad50 strain (AID 155);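 note: 0% = growth of vehicle-only cultures of the same strain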; conditions: S. cerevisiae rad50 strain growth inhibition, hits give high values
Procedure, shortened: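 Readout: growth inhibition relative to vehicle-treated cultures. Compound exposure was carried out in a genetically defined yeast strain deficient in DNA damage repair.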

[2] = NCI Yeast Anticancer Drug Screen. Data for the mec2-1 strain (AID 157); conditions: S. cerevisiae mec2-1 strain, hits give high values
Procedure, shortened: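 Strain: mec2-1 (DNA repair/cell cycle alteration). Compound exposure, then growth measured; inhibition expressed relative to vehicle.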

[3] = NCI Yeast Anticancer Drug Screen. Data for the sgs1 mgt1 strain (AID 161);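 note: 0% = growth of cultures given vehicle only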; conditions: S. cerevisiae sgs1 mgt1 strain, hits give high values
Procedure, shortened: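 Test agents were incubated with a DNA-repair-mutant yeast strain. Growth was then read and compared against vehicle-treated controls.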

[4] = NCI Yeast Anticancer Drug Screen. Data for the cln2 rad14 strain (AID 165);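 note: 0% = growth equal to vehicle treated cultures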; conditions: S. cerevisiae cln2 rad14 strain, hits give high values
Procedure, shortened: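 Compounds are applied to the cln2 rad14 yeast strain, and growth is then compared with that of vehicle-treated cultures to give inhibition.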

[5] = NCI Yeast Anticancer Drug Screen. Data for the bub3 strain (AID 167); conditions: S. cerevisiae bub3 mutant strain, hits give high values
Procedure, shortened: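 Readout: yeast growth inhibition, expressed relative to vehicle-only wells. The test organism is a mutant strain from a panel with lesions in DNA repair or checkpoint genes.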

[6] = NCI Yeast Anticancer Drug Screen. Data for the mlh1 rad18 strain (AID 175); conditions: S. cerevisiae mlh1 rad18 strain growth inhibition, hits give high values
Procedure, shortened: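 Read-out is yeast growth inhibition, calculated against vehicle-only controls. The compound was applied to a strain engineered with DNA damage repair alterations.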

[7] = at 5.0 µM (retest, dose inferred, filed as 0.5)
[8] = at 50.0 µM (retest, dose inferred, filed as 5.0)

| Compound | growth inhibition [1, 7] | growth inhibition [1, 8] | growth inhibition ([1]; at 50.0 µM) | growth inhibition [2, 7] | growth inhibition [2, 8] | growth inhibition ([2]; at 50.0 µM) | growth inhibition [3, 7] | growth inhibition [3, 8] | growth inhibition ([3]; at 50.0 µM) | growth inhibition [4, 7] | growth inhibition [4, 8] | growth inhibition ([4]; at 50.0 µM) | growth inhibition [5, 7] | growth inhibition [5, 8] | growth inhibition ([5]; at 50.0 µM) | growth inhibition [6, 7] | growth inhibition [6, 8] | growth inhibition ([6]; at 50.0 µM) |
| --- | --- | --- | --- | --- | --- | --- | --- | --- | --- | --- | --- | --- | --- | --- | --- | --- | --- | --- |
| COc1cc(OC)c(C(c2cc3c(cc2O)OCO3)N2CCOCC2)c(OC)c1 (centres undefined) | 2% | 99% (active) | 57.9% | 2% | 98% (active) | 61.1% | -1% | 98% (active) | 50.3% | 0% | 99% (active) | 23.7% | 5% | 99% (active) | 18.8% | -2% | 99% (active) | 63.2% |
| NC(N)=Nc1ccc(Cc2ccc(N=C(N)N)cc2)cc1 | 0% | -3% | -33.2% | 0% | -4% | -58% | 2% | 0% | -17.9% | 3% | 2% | 45% | 3% | 2% | -10.2% | -6% | -4% | -39% |
| Nc1nc(-c2ccccc2)c(N=Nc2c(Cl)cccc2Cl)s1 | -2% | 94% (active) | 96.5% (active) | 21% | 95% (active) | 90.3% (active) | 9% | 94% (active) | 55.4% | 17% | 95% (active) | 87.7% (active) | 13% | 94% (active) | 91% (active) | 17% | 94% (active) | 96.8% (active) |
| O=C(Nc1ccc(Br)cc1)c1cc(Br)c(O)c(Br)c1O | 21% | 99% (active) | 58.1% | 9% | 99% (active) | 98.8% (active) | 29% | 99% (active) | 59.9% | -5% | 99% (active) | 92.2% (active) | 11% | 99% (active) | 98.4% (active) | 24% | 99% (active) | 98% (active) |
| CC1(c2ccccc2)OC(=O)C=CC1=O (centres undefined) | 15% | 99% (active) | 99.4% (active) | 28% | 98% (active) | 99.7% (active) | 21% | 97% (active) | 99.5% (active) | 8% | 100% (active) | 99% (active) | 32% | 100% (active) | 99.5% (active) | 27% | 99% (active) | 99.5% (active) |
| CN(C)c1ccc(C2(Cl)c3ccccc3N(Cc3ccccc3)c3ccccc32)cc1 | 99% (active) | 94% (active) | 96.5% (active) | 99% (active) | 95% (active) | 97.2% (active) | 99% (active) | 95% (active) | 96% (active) | 99% (active) | 93% (active) | 93.2% (active) | 99% (active) | 94% (active) | 96.4% (active) | 99% (active) | 94% (active) | 96.3% (active) |
| CC(C)(C)c1ccc(O)c(CN(Cc2c(O)ccc3ccccc23)C2CCCCC2)c1 | 22% | 99% (active) | 98% (active) | 17% | 98% (active) | 98.2% (active) | 13% | 99% (active) | 98% (active) | -12% | 97% (active) | 97.7% (active) | -3% | 99% (active) | 97.4% (active) | 10% | 99% (active) | 98.1% (active) |
| CCOP(=O)(OCC)/C(C#N)=C/c1coc2cc(C)cc(C)c2c1=O | 19% | 99% (active) | 86.7% (active) | -7% | 100% (active) | 91.9% (active) | -10% | 99% (active) | 78% (active) | 0% | 99% (active) | 59% | -9% | 98% (active) | 87.2% (active) | 26% | 99% (active) | 82.2% (active) |
| O=C1C(=O)c2ccccc2C(O)=C1C(c1ccccc1)c1ccccc1 | 42% | 82% (active) | 53.5% | 39% | 85% (active) | 66% | 57% | 91% (active) | 82.5% (active) | 27% | 83% (active) | 58.2% | 18% | 83% (active) | 60.6% | 54% | 90% (active) | 62% |
| O=[N+]([O-])C12CCCCC1([N+](=O)[O-])CCCC2 (centres undefined) | -1% | 41% | 62.9% | -5% | 30% | 21.6% | -3% | 33% | 35.5% | -9% | 22% | 31.1% | -1% | 65% | 84.8% (active) | 0% | 28% | 37.8% |
| COc1c(O)cc(C=O)cc1[N+](=O)[O-] | -7% | 14% | 7.3% | 1% | 12% | 2.15% | -1% | 11% | 40.3% | 4% | 20% | 69.2% | -1% | 1% | -9.85% | -4% | 14% | 8.1% |
| NC1NCCC(=O)N1CCc1c[nH]c2ccccc12 (centres undefined) | -18% | 99% (active) | 65.9% | 7% | 100% (active) | 54.9% | -22% | 99% (active) | 54.4% | 31% | 99% (active) | 22.3% | -26% | 100% (active) | 74.5% (active) | -12% | 100% (active) | 53.6% |
| O=[n+]1c2c(n([O-])c3ccc4ccccc4c31)-c1cccc3cccc-2c13 | 1% | 7% | 2.4% | -1% | -3% | 15.2% | -4% | -5% | 11.1% | 3% | -7% | 55.9% | -1% | -9% | 19.7% | -2% | 1% | -5.75% |
| CC(C)(C)OC(=O)CNC(=O)C(Cc1ccccc1)NC(=O)C(N)CSC(c1ccccc1)(c1ccccc1)c1ccccc1 (stereo not drawn) (H-Cys(Trt)-Phe-Gly-OtBu; configuration not given here) | -3% | 16% | 59.2% | -5% | 53% | 82.2% (active) | 0% | 41% | 76.5% (active) | -5% | 48% | 41.3% | 1% | 34% | 17.9% | -3% | 45% | 73.3% (active) |
| COc1cc(C(c2cc3c(cc2O)OCO3)N2CCN(C(c3ccc(O)c(OC)c3)c3cc4c(cc3O)OCO4)CC2)ccc1O (centres undefined) | -1% | 98% (active) | 99.2% (active) | 3% | 99% (active) | 99.3% (active) | -3% | 97% (active) | 99.5% (active) | 2% | 82% (active) | 96.7% (active) | -1% | 99% (active) | 99% (active) | 2% | 98% (active) | 98.5% (active) |
| Cc1cccc(Cl)c1NC(=S)Nc1cccc(C(F)(F)F)c1 | -4% | 2% | 88.8% (active) | 2% | 8% | 89.4% (active) | 10% | 1% | 92.3% (active) | 24% | 23% | 88.3% (active) | 20% | 9% | 89.6% (active) | -21% | 17% | 86.2% (active) |
| CNc1ccc(N=O)cc1 | -1% | 90% (active) | 87.8% (active) | 27% | 99% (active) | 90.8% (active) | 5% | 57% | 89% (active) | 19% | 81% (active) | 74.7% (active) | 25% | 98% (active) | 89.2% (active) | 19% | 98% (active) | 87.6% (active) |
| CCc1ccccc1NC(=O)C(=O)C(C#N)c1c(Cl)cccc1Cl (centres undefined) | -8% | -2% | -26.7% | 2% | 1% | 8.8% | -17% | -33% | 20.7% | -6% | 4% | -28.7% | 1% | 0% | 12.2% | 0% | -1% | 14.7% |
